# Records with an inconclusive call do not appear. Active and inactive are the calls of the source. Unless noted, the call rests on the fitted dose curve; in most records, active means well fitted curve in the direction sought with a large enough effect; inconclusive means small, poorly fitted or top-dose-only effect, or another doubt; inactive means no such curve, though single readings can be large; an effect the other way counts as inactive or inconclusive.
# Key:
# [1] = qHTS profiling of the MIPE4 collection as inhibitors of Plasmodium falciparum (3D7) proliferation (AID 743344; call rule not given here;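 further: scaled between DMSO vehicle wells and 0.29 µM artemisinin as full inhibition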); conditions: P. falciparum 3D7 in erythrocytes, SYBR Green DNA fluorescence, 72 h; at 28.5 µM unless noted
# In short: (§1)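 Erythrocytes infected with P. falciparum (0.3% parasitemia, 2.5% hematocrit) incubated with compounds 72 h at 37 C, 5% CO2. Lysis with saponin/Triton buffer containing SYBR Green I, overnight at room temperature in the dark; DNA fluorescence (485/535 nm) normalised to 0.29 uM artemisinin and DMSO.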
# [2] = qHTS profiling of the MIPE4 collection as inhibitors of Plasmodium falciparum (DD2) proliferation (AID 743345; call rule not given here); conditions: P. falciparum Dd2 in erythrocytes, SYBR Green DNA, 72 h; at 28.5 µM unless noted
# In short: as §1
# [3] = qHTS profiling of the MIPE4 collection as inhibitors of Plasmodium falciparum (DD2) proliferation (Rep 2) (AID 743346; call rule not given here); conditions: P. falciparum Dd2 in erythrocytes, SYBR Green DNA, 72 h; at 28.5 µM unless noted
# In short: as §1
# [4] = qHTS profiling of the MIPE4 collection as inhibitors of Plasmodium falciparum (HB3) proliferation (AID 743347; call rule not given here;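 further: plate controls were DMSO vehicle wells for no effect and artemisinin wells for full effect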); conditions: P. falciparum HB3 in erythrocytes, SYBR Green DNA, 72 h; at 28.5 µM unless noted
# In short: as §1
# [5] = High-throughput drug toxicity screening in the BPDCN cell line Gen2.2 (AID 1224824; call rule not given here;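 further: cells exposed to compounds for 48 h before reading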); conditions: Gen2.2 BPDCN cells; at 45.8 µM (top of the series) unless noted
# In short: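 Gen2.2 cells (500/well) in phenol red-free RPMI with 10% FBS were exposed to compounds for 48 h at 37 °C, 5% CO2. Viability was read by CellTiter-Glo luminescence and normalized to DMSO (100%) and 9.2 uM bortezomib (0%).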
# [6] = High-throughput drug toxicity screening in the BPDCN cell line Cal-1 (AID 1224825; call rule not given here); conditions: Cal-1 BPDCN cell viability, qHTS; at 45.8 µM (top of the series) unless noted
# In short: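 Exponentially growing Cal-1 cells, 500 per well in phenol red-free RPMI with 10% FBS, were exposed to compounds for 48 h at 37 °C, 5% CO2. Viability was read by CellTiter-Glo luminescence and normalised to DMSO (100%) and 9.2 uM bortezomib (0%).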
# [7] = qHTS assay for measurement of the activity of small molecule inhibitors on Zika virus induced Caspase-3 activity in human iPSC derived neural progenitor cells (hNPCs) (AID 1224857); further: % of control where 0% means no effect; nearly all actives have a fitted effect of over 65% in size
# In short: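 After overnight (16–20 h) culture at 350 cells/well, hNPCs get compound, then ZIKV 2 FFU/cell one hour later. Six hours on, Caspase-Glo 3/7 is added and luminescence measured.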
# [8] = qHTS assay for measurement of the activity of small molecule inhibitors on Zika virus induced Caspase-3 activity in human astrocytoma cells (AID 1224859);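 further: plate controls were ZIKV-infected untreated cells for no effect and uninfected cells for full effect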
# In short: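 Inhibition of Zika-induced caspase-3/7 activity: SNB-19 cells, 1 h compound pretreatment, ZIKV 2 FFU/cell for 6 h at 37 C, Caspase-Glo luminescence read-out.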
# [9] = qHTS Screen of the MIPE 4.0 Collection Against Ewings Sarcoma (RDES) (AID 1259252); further: nearly all actives have a fitted effect of over 35% in size; further: potency means the concentration at half of the fitted maximal effect
# In short: (§2)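 Measured: ATP luminescence (CellTiter-Glo) 10 min after reagent addition, following 48 h drug treatment. Relative luciferase units converted to percent activity, with no-cell wells as full and DMSO wells as zero inhibition.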
# [10] = qHTS Screen of the MIPE 4.0 Collection Against Ewings Sarcoma (TC71) (AID 1259253); further: nearly all actives have a fitted effect of over 40% in size; further: potency means the concentration at half of the fitted maximal effect
# In short: as §2
# [11] = qHTS Screen of the MIPE 4.0 Collection Against Ewings Sarcoma (EW8) (AID 1259255); further: nearly all actives have a fitted effect of over 35% in size; further: potency means the concentration at half of the fitted maximal effect;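 on viability: 100% = DMSO-treated cells and 0% = medium-only wells without cells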
# In short: as §2
# [12] = qHTS Screen of the MIPE 4.0 Collection Against Ewings Sarcoma (TC32) (AID 1259256); further: nearly all actives have a fitted effect of over 45% in size; further: potency means the concentration at half of the fitted maximal effect
# In short: as §2
# [13] = qHTS profiling for inhibitors of Plasmodium falciparum (3D7) proliferation (AID 743322; call rule not given here;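 further: infected erythrocytes exposed to compound for 72 h before lysis; 100% = DMSO vehicle wells and 0% = 0.29 µM artemisinin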); conditions: P. falciparum 3D7 proliferation; at 28.7 µM (top of the series)
# In short: as §1
# [14] = qHTS profiling for inhibitors of Plasmodium falciparum (DD2) proliferation (AID 743323; call rule not given here); conditions: lower = more inhibition; at 28.7 µM (top of the series)
# In short: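 Parasite proliferation measured via DNA-dye fluorescence, as uninfected erythrocytes lack DNA. Cultures at 0.3% parasitemia and 2.5% hematocrit incubated 72 h with compound; signal scaled between vehicle and 0.29 uM artemisinin wells.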
# [15] = qHTS profiling for inhibitors of Plasmodium falciparum (HB3) proliferation (AID 743324); conditions: Plasmodium falciparum HB3 blood-stage proliferation; at 28.7 µM (top of the series);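 further: 100% = DMSO vehicle wells and 0% = artemisinin-treated control wells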
# In short: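 P. falciparum HB3 grown in erythrocytes (0.3% parasitemia, 2.5% hematocrit final) with compound for 72 h at 37 C, 5% CO2. Parasite DNA detected by SYBR Green after saponin/triton lysis overnight; normalized to 0.29 uM artemisinin and DMSO.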
# [16] = Identifying Small Molecule Inhibitors of Pancreatic Cancer Stem Cells (SN12C, Adherent) (AID 1259358);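 further: cell survival measured after 48 h of compound exposure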
# In short: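 After a 4 h attachment period, compounds were pinned into wells and cultures held 48 h under standard incubator conditions. Viability was then measured as CellTiter-Glo luminescence following 10 min at room temperature.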
smiles,measurement,setting,value
CCc1c2c(nc3ccc(O)cc13)-c1cc3c(c(=O)n1C2)COC(=O)[C@]3(O)CC,"parasite growth, % of DMSO control",[1],13.6%
same,"parasite growth remaining, % of DMSO control (lower = more inhibition)",[2],12.1%
same,"parasite growth, % of control (lower = inhibition)",[3],19.1%
same,"growth, % of control",[4],11.3%
same,"cell viability, % of control (lower = more cytotoxic)",[5],6.79%
same,viability (% of control),[6],5.47%
same,Potency,[7],inactive
same,Potency,[8],inactive
same,Potency,[9],0.0021 µM (active)
same,Potency,[10],0.0023 µM (active)
same,Potency,[11],0.0021 µM (active)
same,Potency,[12],inactive
O=C(NCCS(=O)(=O)c1ccc(C(F)(F)F)cn1)c1ccc(Cl)cc1,remaining parasite growth % (stronger effect = lower value),[13],98.8%
same,"activity, percent of control",[14],98.7%
same,"remaining proliferation (% of control), lower = more inhibition",[15],99.7%
same,"parasite growth remaining, % of DMSO control (lower = more inhibition)",[2],103%
same,"parasite growth, % of control (lower = inhibition)",[3],82.3%
same,"growth, % of control",[4],84.8%
same,"cell viability, % of control (lower = more cytotoxic)",[5],146%
same,viability (% of control),[6],123%
same,Potency,[7],inactive
same,Potency,[8],inactive
same,Potency,[9],inactive
same,Potency,[10],inactive
same,Potency,[11],inactive
same,Potency,[12],inactive
same,Potency,[16],inactive
Clc1ccc2ncc(-c3cccc(NC4CNC4)n3)n2c1,remaining parasite growth % (stronger effect = lower value),[13],5.93%
same,"activity, percent of control",[14],12%
same,"remaining proliferation (% of control), lower = more inhibition",[15],6.95%
same,"parasite growth, % of DMSO control",[1],10.6%
same,"parasite growth remaining, % of DMSO control (lower = more inhibition)",[2],24.5%
same,"parasite growth, % of control (lower = inhibition)",[3],24.4%
same,"growth, % of control",[4],3.87%
same,"cell viability, % of control (lower = more cytotoxic)",[5],15.7%
same,viability (% of control),[6],4.56%
same,Potency,[7],inactive
same,Potency,[8],inactive
same,Potency,[9],18.7 µM (active)
same,Potency,[10],20.9 µM (active)
same,Potency,[11],3.32 µM (active)
same,Potency,[12],18.7 µM (active)
CCn1cc(-c2ccnc3[nH]c(-c4cccc(CN(C)C)c4)cc23)c(-c2ccc(NC(=O)N(C)C)cc2)n1,"parasite growth, % of DMSO control",[1],5%
same,"parasite growth remaining, % of DMSO control (lower = more inhibition)",[2],8.23%
same,"parasite growth, % of control (lower = inhibition)",[3],9.35%
same,"growth, % of control",[4],5.95%
same,"cell viability, % of control (lower = more cytotoxic)",[5],3.65%
same,viability (% of control),[6],2.71%
same,Potency,[7],inactive
same,Potency,[8],inactive
same,Potency,[9],7.43 µM (active)
same,Potency,[10],3.72 µM (active)
same,Potency,[11],0.0469 µM (active)
same,Potency,[12],0.0469 µM (active)
CC(O)C1C(=O)N2C(C(=O)O)=C(SC3CNC(C(=O)N(C)C)C3)C(C)C12 (configuration not stated),"parasite growth, % of DMSO control",[1],87.4%
same,"parasite growth remaining, % of DMSO control (lower = more inhibition)",[2],93.4%
same,"parasite growth, % of control (lower = inhibition)",[3],82.6%
same,"growth, % of control",[4],75.4%
same,"cell viability, % of control (lower = more cytotoxic)",[5],120%
same,viability (% of control),[6],98.9%
same,Potency,[7],inactive
same,Potency,[8],inactive
same,Potency,[9],inactive
same,Potency,[10],inactive
same,Potency,[11],inactive
same,Potency,[12],inactive
Cc1cn(-c2cc(NC(=O)c3ccc(C)c(Nc4nccc(-c5cccnc5)n4)c3)cc(C(F)(F)F)c2)cn1,remaining parasite growth % (stronger effect = lower value),[13],3.06%
same,"activity, percent of control",[14],12.7%
same,"remaining proliferation (% of control), lower = more inhibition",[15],2.94%
same,"parasite growth, % of DMSO control",[1],6.31%
same,"parasite growth, % of control (lower = inhibition)",[3],27.3%
same,"growth, % of control",[4],7.2%
same,"cell viability, % of control (lower = more cytotoxic)",[5],231%
same,viability (% of control),[6],101%
same,Potency,[7],inactive
same,Potency,[8],inactive
same,Potency,[9],inactive
same,Potency,[10],inactive
same,Potency,[11],inactive
same,Potency,[12],inactive
same,Potency,[16],inactive
O=C(O)[C@H](Cc1c[nH]c2ccccc12)N1C(=O)c2ccccc2C1=O,remaining parasite growth % (stronger effect = lower value),[13],105%
same,"activity, percent of control",[14],104%
same,"remaining proliferation (% of control), lower = more inhibition",[15],85.6%
same,"parasite growth, % of DMSO control",[1],99.6% [at 57.5 µM]
same,"parasite growth remaining, % of DMSO control (lower = more inhibition)",[2],98.7% [at 57.5 µM]
same,"parasite growth, % of control (lower = inhibition)",[3],77% [at 57.5 µM]
same,"growth, % of control",[4],106% [at 57.5 µM]
same,"cell viability, % of control (lower = more cytotoxic)",[5],151% [at 92.2 µM]
same,viability (% of control),[6],104% [at 92.2 µM]
same,Potency,[7],inactive
same,Potency,[8],inactive
same,Potency,[9],inactive
same,Potency,[10],inactive
same,Potency,[11],inactive
same,Potency,[12],inactive
same,Potency,[16],inactive
